{"source": "PubChem BioAssay (NCI)", "note": "The panel holds about 83,000 compounds, 20% with a hit somewhere; the sample as a whole holds those more often.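 Step 1: grow cells in 96-well plates. Step 2: add test compound at a single concentration. Step 3: incubate 48 h. Step 4: record percent growth.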 Calls of active or inactive are those of the source. Rule for the calls: active = growth percent below 10; inactive = the rest."}
{"system": "UO-31 renal", "experiment": "NCI-60 one-dose screen, 48 h (100 = growth as untreated, 0 = no growth, -100 = all killed)", "settings": "10 µM unless noted"}
{"compound": "COc1cc(CNS(=O)(=O)c2ccc(C)cc2)ccc1OCc1cn(-c2ccc(Br)cc2)nn1", "growth": "69.3% (inactive)"}
{"compound": "Cc1ccc(Cl)cc1Nc1nc(C(F)(F)F)ccc1C(=O)N/N=C/c1cccnc1", "growth": "15% (inactive)"}
{"compound": "COc1cc2c(c(OC)c1OC)-c1ccc(OC)c(=O)cc1[C@@H](NC(=O)CCl)CC2", "growth": "32.8% (inactive)"}
{"compound": "Fc1ccc(Nc2nc3nonc3nc2Nc2ccc(I)cc2)cc1", "growth": "-7.55% (active)"}
{"compound": "CO[C@H]1/C=C(/C)CCC[C@H](C)[C@H](O)[C@@H](C)C(=O)C(C)(C)[C@@H](O)CC(=O)O[C@@H]1/C(C)=C/c1csc(C)n1", "growth": "21.8% (inactive)"}
{"compound": "COCCn1c(-c2csc(-c3cn(C)c4ccc(OC)cc34)n2)cc2cccnc21", "growth": "54.9% (inactive)"}
{"compound": "CCNc1nc(-c2ccc(Cl)c(OC)c2)c(-c2ccnc(NCCCNS(=O)(=O)c3ccc(Cl)cc3)n2)s1", "growth": "64.9% (inactive)"}
{"compound": "O=C1COCCN1c1ccc(Nc2nc(Cl)nc(OCc3cn(Cc4ccccc4)nn3)n2)cc1", "growth": "73.6% (inactive)"}
{"compound": "N#Cc1c(-c2ccc(Cl)cc2)nc(SCC(=O)NC2=NN=C(c3ccccc3)CS2)[nH]c1=O", "growth": "71.2% (inactive)"}
{"compound": "Cc1cc2c(O)c(-c3cccc(Cl)c3)c3sc(=O)oc3c2cc1C", "growth": "54.2% (inactive)"}
{"compound": "CC1=C(CCC(C)N(C)Cc2ccc(OCCCN3CCCC3)cc2)C(C)(C)CCC1", "note": "(stereo unspecified)", "growth": "20.3% (inactive)"}
{"compound": "N#Cc1cccc(-c2c(-c3ccc4ccccc4c3)oc3ccccc3c2=O)c1", "growth": "51.4% (inactive)"}
{"compound": "Cc1nc2sc(C(=O)Nc3ccccc3)c(N)c2cc1C(=O)c1ccccc1", "growth": "59.5% (inactive)"}
{"compound": "O=C(O)CNC1=C(Cl)C(=O)c2ccccc2C1=O", "growth": "58.9% (inactive)"}
{"compound": "CCCCCC(=O)OCC(=O)O[C@@H]1C[C@]2(C(C)C)O[C@@]1(C)[C@@H]1CC[C@@H](C)[C@H]1[C@@H]2OC(=O)/C=C/c1ccccc1", "growth": "-80.3% (active)"}
{"compound": "CN1C(=O)/C(=C/c2ccc(C(=O)Nc3ncc(Cc4ccc(Cl)cc4)s3)cc2)SC1=S", "growth": "46.7% (inactive)"}
{"compound": "C#CCOc1ccc2ncnc(Nc3cccc(NC(=O)C=C)c3)c2c1", "growth": "41.3% (inactive)"}
{"compound": "CN(CCOc1ccc(C#N)cc1)CCOc1ccc(C#N)cc1", "growth": "63% (inactive)"}
{"compound": "CCOC(=O)c1c(NC(=O)c2ccc(C(C)C)cc2)sc2c(CN(C)C)c(O)ccc12", "growth": "70.5% (inactive)"}
{"compound": "COC(=O)c1c2c(c[n+]([O-])c1C)C(=O)C(NCc1ccccc1)=CC2=O", "growth": "-14.8% (active)"}
{"compound": "Nc1ncnc2c1N=C(c1ccc3c(c1)OCO3)CC(c1ccc([N+](=O)[O-])cc1)N2", "note": "(stereo unspecified)", "growth": "64.1% (inactive)"}
{"compound": "N#C/C(=C/c1ccc([N+](=O)[O-])cc1)n1nnc2cc(F)c(F)cc21", "growth": "64.7% (inactive)"}
{"compound": "CCN1CCN(c2cc(C(=O)Nc3nc(-c4cc(OC)c(OC)c(OC)c4)cs3)cc(C(F)(F)F)c2)CC1", "growth": "37% (inactive)"}
{"compound": "CN1CCN(c2ccc(C(=O)Nc3cccc(C#Cc4cccc5[nH]nc(N)c45)c3)cc2C(F)(F)F)CC1", "growth": "-62% (active)"}
{"compound": "CN1CCN(c2ccc(NC(=O)c3cncnc3Nc3ccc(OCc4ccccn4)c(Cl)c3)cc2)CC1", "growth": "-72.1% (active)"}
{"compound": "c1ccc(CNc2c3ccccc3nc3ccccc23)cc1", "growth": "23.8% (inactive)"}
{"compound": "C/C(=N\\NC(=O)c1ccccc1O)c1cccc(/C(C)=N/NC(=O)c2ccccc2O)n1", "growth": "38.6% (inactive)"}
{"compound": "N#Cc1c(NC(=O)c2ccccc2)sc2c1CCC(=O)C2", "growth": "-16.4% (active)"}
{"compound": "CCO/C=N/C1=C(C#N)C(c2ccc(OC)cc2)c2sc3c(F)cccc3c2O1", "note": "(stereo unspecified)", "growth": "38.1% (inactive)"}
{"compound": "O=C(CI)NC1Oc2ccccc2-c2oc(=O)c(-c3ccccc3)cc21", "note": "(stereo unspecified)", "growth": "-94.7% (active)"}
{"compound": "Brc1ccc2[nH]cc(-c3nonc3-c3c[nH]c4ccccc34)c2c1", "growth": "30.4% (inactive)"}
{"compound": "Fc1ccc2[nH]cc(-c3nonc3-c3c[nH]c4ccc(Br)cc34)c2c1", "growth": "17.3% (inactive)"}
{"compound": "N#CC1C=CN(CC(N)=O)c2ccc3cccnc3c21", "note": "(stereo unspecified)", "growth": "97.9% (inactive)"}
{"compound": "CCOC(=O)CSc1ncnc2c1c(-c1ccccc1)c(-c1ccccc1)n2-c1ccc(C)cc1", "growth": "73.4% (inactive)"}
{"compound": "O=C(Cn1c2c(c3ccccc31)CCCC2)Nc1ccc(-c2nc3ccccc3s2)cc1", "growth": "92.6% (inactive)"}
{"compound": "CC(C)=CCC[C@](C)(O)[C@H]1CC[C@]2(C)[C@@H]1CC[C@@H]1[C@@]3(C)Cc4nccnc4C(C)(C)[C@@H]3CC[C@]12C", "growth": "79.9% (inactive)"}
